Sampled rows, rich in hits. Any-hit rate of the full collection: about 4.1%.
DAX1 inh-1: DAX1 (NR0B1) inhibitors, primary screen, cell-based, HEK293, Gal4-DAX1, luciferase luminescence; Nuclear receptor subfamily 0 group B member 1 (Homo sapiens), P51843; HEK293 Gal4-DAX1 luciferase reporter; inhibition, % at 6.75 µM; 340,000 compounds, 0.99% hits;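 active means inhibition above the mean over all tested compounds plus 3 SD, cut at about 4.2% in these data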;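 further: inhibition shows as a rise in luminescence from relieved DAX1 repression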
Target sequence (P51843 207-470 limits assumed): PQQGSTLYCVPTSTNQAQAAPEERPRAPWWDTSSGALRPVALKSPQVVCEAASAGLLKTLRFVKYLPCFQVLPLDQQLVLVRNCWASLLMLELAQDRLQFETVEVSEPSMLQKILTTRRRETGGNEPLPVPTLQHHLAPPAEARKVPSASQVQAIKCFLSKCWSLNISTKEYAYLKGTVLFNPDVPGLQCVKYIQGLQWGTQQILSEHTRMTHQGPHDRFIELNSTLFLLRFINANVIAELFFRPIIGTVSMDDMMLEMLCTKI
hgDAF-12 ag: H. glycines DAF-12 receptor agonists, primary screen, cell-based, luminescence, HEK293, GAL4 fusion, UAS-luciferase; HEK293 GAL4-hgDAF12 UAS-luciferase reporter, agonist luminescence; normalized to butyrate control; activation, % at 6.8 µM; 370,000 compounds, 1.8% hits; AID 687014, 2013;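 active means activation above a cutoff set at the mean of all screened compounds plus 3 SD, cut at about 10% in these data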
ssDAF-12 act: S. stercoralis DAF-12 nuclear receptor activators, primary screen, cell-based, luminescence, HEK293, GRIP1 co-expression, lit1-tk-luc. Nuclear hormone receptor DAF-12 (Strongyloides stercoralis). HEK293 ssDAF-12/GRIP1 lit1-tk-luc reporter; % of 3 µM dafachronic acid response. activation, % at 6.8 µM. 370,000 compounds, 1% hits. AID 652126, 2013;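 active means activation above the mean over all tested compounds plus 3 SD, cut at about 0.9% in these data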
hcDAF12 agonist: H. contortus DAF-12 nuclear receptor activators, primary screen, cell-based, luminescence, HEK293, lit1-tk-luc reporter; 370,000 compounds, 1.4% hits; HEK293 hcDAF-12 lit1-tk-luc reporter; 0% DMSO, 100% Δ7-dafachronic acid; AID 652067, 2013; activation, % at 6.8 µM;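 active means activation above the mean of all tested compounds plus 3 SD, cut at about 5.5% in these data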
DAX1 inh-2: DAX1 (NR0B1) inhibitors on StAR promoter, primary screen, cell-based, luminescence, SF-1 (NR5A1), full-length DAX-1. 370,000 compounds, 1.1% hits. HEK293T StAR-luciferase reporter, SF-1/DAX-1 repression relief. inhibition, % at 6.8 µM;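 active means inhibition above the mean over all tested compounds plus 3 SD, cut at about 3.6% in these data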;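 further: higher inhibition means more luminescence from relief of DAX-1 repression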
LXRb hcDAF ctr: LXR agonists, Gal4 luciferase reporter, confirmation, counter-screen for hcDAF-12 agonist project, cell-based, luminescence, HEK293, H. contortus campaign; activation, % at 6.8 µM; AID 743027, 2013; HEK293 Gal4-LXR tk-luc reporter, 24 h; normalized: DMSO 0%, positive control 100%; shares compounds with hcDAF12 agonist; 3,400 tested, under 10 active;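 active means mean percent activation of the reporter above a cutoff set as the average over tested compounds plus their standard deviation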
hcDAF12 conf: H. contortus DAF-12 receptor agonists, confirmation, cell-based, luminescence, HEK293, lit1-tk-luc, triplicate. activation, % at 6.8 µM. AID 743032, 2013. 3,400 compounds, 61% hits. HEK293 hcDAF-12 lit1-tk-luc reporter; % of Δ7-dafachronic acid response. shares compounds with hcDAF12 agonist;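 active means mean activation across triplicate tests above the threshold derived from the earlier primary screen, cut at about 5.5% in these data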
hgDAF12 ag: H. glycines DAF-12 receptor agonists, confirmation, cell-based, luminescence, HEK293, GAL4-LBD fusion | shares compounds with hgDAF-12 ag | HEK293 GAL4-hgDAF12 luciferase reporter, agonist mode; percent of butyrate response | activation, % at 6.8 µM | 3,300 compounds, 80% hits | AID 743050, 2013;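 active means mean activation over triplicate wells above the hit cutoff derived from the earlier primary screen, cut at about 11% in these data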
LXRb DAF12 ctr: LXR agonists, Gal4 luciferase reporter, confirmation, counter-screen for hgDAF-12 agonist project, cell-based, luminescence, HEK293, H. glycines campaign. shares compounds with hgDAF-12 ag. 24 h. activation, % at 6.8 µM. 3,300 tested, under 10 active. AID 743051, 2013;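 active means mean activation of the triplicate above a set limit carried over from the primary screen, none filed active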
Hits are given with their value; n = inactive; x = no result given.

SMILES	DAX1 inh-1	hgDAF-12 ag	ssDAF-12 act	hcDAF12 agonist	DAX1 inh-2	LXRb hcDAF ctr	hcDAF12 conf	hgDAF12 ag	LXRb DAF12 ctr
CCC(C)c1ccc(OCc2ccc(C(=O)O)o2)cc1 (centres undefined)	n	15	n	10	n	n	8.7	22	n
Cc1occc1C(=O)N/N=C/C=C/c1ccccc1	n	n	n	n	n	x	x	x	x
COc1ccc(OC)c(NC(=O)c2cc3ccccc3cc2OC)c1	n	n	n	n	n	x	x	x	x
COCCCNc1ccn2nc(-c3cc(OC)c(OC)c(OC)c3)cc2n1	x	n	n	n	n	x	x	x	x
Cc1ccc2nc(-c3ccc(NC(=O)CCS(=O)(=O)c4ccccc4)cc3)sc2c1	n	18	1.5	8.9	n	n	7.6	13	n
C#CCCCN([C@@H](CC(C)C)C(=O)OC)S(=O)(=O)c1ccccc1Br	x	n	n	n	n	x	x	x	x
COC(=O)[C@]12C[C@H](CC(=O)N3CCSCC3)C(=O)N(CCC3=CCCCC3)C1=C[C@H](C(C)C)O[C@@H]2C1CC1	x	n	n	n	n	x	x	x	x
Cc1nn(-c2nc3ccccc3s2)c(N)c1-c1ccccc1	n	19	n	15	4.5	n	n	18	n
CCOc1ccc(Cn2nnc(C(=O)Nc3cc(C)cc(C)c3)c2N)cc1	n	n	n	n	n	x	x	x	x
Cn1c(N)c(C(=O)Nc2ccc3ccccc3c2)sc1=S	n	15.3	n	n	n	x	x	12.7	n
O=C1/C(=C/c2ccc(O)c(O)c2)Oc2cc(O)ccc21	n	n	n	n	n	x	x	x	x
COc1ccccc1NC(CC(=O)c1ccccc1)C(=O)OCC(=O)c1ccc(C)cc1 (centres undefined)	n	14	n	8.5	n	n	15	16	n
CCn1c(COc2ccc(Cl)cc2)nnc1SCC(=O)Nc1ccccc1-c1ccccc1	x	n	n	n	n	x	x	x	x
Cc1ccc(S(=O)(=O)Nc2cc(C(=O)O)ccc2N2CCC(C)CC2)cc1C	x	n	n	n	n	x	x	x	x
O=[N+]([O-])c1cccc(NC(=S)N2CCCC2)c1	n	n	n	n	n	x	x	x	x
O=C(Nc1ccc(NC(=O)c2cccs2)cn1)c1ccccc1	n	15.8	n	n	n	x	x	15.3	n
COc1ccc2c(c1)Sc1ccc(Cl)cc1N2	x	n	n	n	x	x	x	x	x
COc1ccccc1CCn1cnc(-c2ccccc2)c1CC(C)C	x	n	n	n	n	x	x	x	x
Cc1cc(C)cc(C(=O)OCCCN(C)C2CN(Cc3cn(Cc4ccccc4Cl)nn3)S(=O)(=O)C2)c1 (centres undefined)	x	n	n	n	n	x	x	x	x
Cc1cccc(Nc2n[nH]c(C)c2[N+](=O)[O-])c1	n	14	n	6.8	3.7	n	5.8	14	n
O=C(O)c1cccc(COc2ccc3c(c2)CCC3)c1	n	14	2.8	10	3.6	n	12	23	n
O=C(N/N=C/c1cccnc1)c1[nH]ncc1Br	n	13	n	6.8	n	n	n	n	n
COc1ccc(/C=N/NC(=O)c2ccc3c(c2)OCCO3)cc1[N+](=O)[O-]	n	n	n	n	n	x	x	x	x
O=S(=O)(Nc1nc2ccccc2nc1N1CCc2ccccc2C1)c1ccc(Cl)cc1	n	20	2.5	16	4.3	n	6.3	24	n
C=CCn1c(C)cc(C(=O)CN2NS(=O)(=O)c3ccccc3C2=O)c1C	5.4	15	1.8	8.8	n	n	5.8	n	n
SMILES	DAX1 inh-1	hgDAF-12 ag	ssDAF-12 act	hcDAF12 agonist	DAX1 inh-2	LXRb hcDAF ctr	hcDAF12 conf	hgDAF12 ag	LXRb DAF12 ctr
N/C(=N\OC(=O)c1ccc(Cl)cc1)c1[nH]ncc1Br	n	19	n	12	n	n	7.3	21	n
Cc1ccc(C)c(N2CCN(c3cnn(-c4nc5ccccc5s4)c(=O)c3Cl)CC2)c1	n	14	n	n	3.7	x	x	12	n
CCC/C=N/NC(=O)c1cccc(Br)c1	n	14.4	n	n	n	x	x	n	n
Cc1cc(Br)ccc1OCC(=O)NC1CCCC1	n	n	n	n	n	x	x	x	x
Cc1ccccc1NC(=O)c1cc2ccccn2n1	n	19	n	6.0	n	x	x	13	n
Cc1ccc(N2Cc3ccccc3C2=O)cc1	5.4	16	1.5	12	n	n	8.8	17	n
Cc1ccc2nc(-c3ccc(O)cc3)oc2c1	n	19	2.2	9.0	n	n	7.2	21	n
Cc1ccc(-c2nc3ccsc3c(=O)[nH]2)cc1	n	22	1.4	12	3.7	n	14	15	n
NC(=O)c1ccccc1NC(=O)c1ccc2ccccc2c1	n	23	3.1	11	n	n	9.2	22	n
CCC(CO)Nc1cccc2c1S(=O)(=O)N(Cc1cn(Cc3ccc(C(F)(F)F)cc3)nn1)Cc1ccccc1O2 (centres undefined)	x	n	n	n	n	x	x	x	x
CC(C)C[C@H](NC1(C(=O)NCCc2c[nH]c3ccccc23)CCN(C)CC1)C(=O)NCCCc1ccccc1	x	n	n	n	x	x	x	x	x
CC(C)NC(=O)c1cc(-c2ccc3c(c2)OCO3)on1	n	14	n	6.6	n	n	n	14	n
O=C(NC1CCCCN(Cc2ccc(Cl)cc2)C1=O)c1ccc(COc2ccccc2)cc1 (centres undefined)	x	n	n	n	n	x	x	x	x
Cc1csc2ncc(C(=O)NCCc3ccccc3)c(=O)n12	n	14	1.9	8.7	n	n	6.3	n	n
COc1ccc2nc(NC(=O)CSCc3c(C)noc3C)sc2c1	n	n	n	n	n	x	x	x	x
Cc1cnc(NC(=O)CSc2ccc(Cl)cc2)s1	n	n	n	n	n	x	x	x	x

Screens as filed in PubChem BioAssay.
